This is an account of results in PubChem BioAssay (NCI).

The nature of the assay: NCI Yeast Anticancer Drug Screen. Data for the rad18 strain (AID 177). The note with it: S. cerevisiae rad18 mutant growth inhibition, active compounds read high. How it is done: Growth inhibition of yeast strains with defined genetic alterations is measured as a screen for potential anti-cancer activity. Selected strains with alterations in DNA damage repair or cell cycle control were exposed to compounds and growth inhibition was measured relative to vehicle treated controls. The strain used in this assay is rad18

Molecules are shown by their SMILES. Compounds without any hit were thinned out: in the full panel of roughly 79,000, 15% have a hit. Values without a mark were called inactive. Active and inactive are the calls of the source. Cut-off read from the data, not from the text of the source: active = growth inhibition above about 70%; inactive = the rest.

Consider `CCC(/C=C/c1ccccc1)=N\Nc1ccc(Cl)cc1`, for which the growth inhibition runs as follows: (at 1.2 µM) -3%; (at 3.7 µM) 1%; (at 11.0 µM) 3%; (at 33.0 µM) 79% (active); (at 100.0 µM) 95% (active).
Take `COC(=N)c1ccc(O)c(C)c1`: the growth inhibition by setting is: (at 1.2 µM) -2%; (at 3.7 µM) -1%; (at 11.0 µM) 1%; (at 33.0 µM) 3%; (at 100.0 µM) 8%.
For the compound `CC(C)OC(=O)NNc1cccc(Cl)c1`, the growth inhibition is 9% (at 1.2 µM); 61% (at 3.7 µM); 98% (active) (at 11.0 µM); 98% (active) (at 33.0 µM); 98% (active) (at 100.0 µM).
For `COc1ccc(C(=O)/C=C\c2ccc(Cl)c(Cl)c2)cc1`, the growth inhibition (at 1.2 µM) is -17%; the growth inhibition (at 3.7 µM) is -35%; the growth inhibition (at 11.0 µM) was -44%; the growth inhibition (at 33.0 µM) is -6%; the growth inhibition (at 100.0 µM) is 52%.
For `CC1CN(/N=C\c2ccc([N+](=O)[O-])o2)C(=O)O1` (stereo not given), in that order: 78% (active), 85% (active), 88% (active), 93% (active) and 97% (active).
For `CCCCCCC1OCC(O)C(OCCCC)O1` (stereo not given) the same measures were -3%, 1%, -1%, -2% and 1%.
For `CCOC(=S)SSSC(=S)OCC` the same measures were 0%, 8%, 56%, 98% (active) and 99% (active).
As for `O=C(CCCN1CCC(Nc2ccc(F)cc2)(c2nnnn2C2CCCCC2)CC1)c1ccc(F)cc1`, the growth inhibition runs as follows: (at 1.2 µM) 3%; (at 3.7 µM) 0%; (at 11.0 µM) 14%; (at 33.0 µM) 17%; (at 100.0 µM) 99% (active).
